# PubChem BioAssay (EPA / NIEHS)
# Active and inactive are the calls of the source. Rule for the calls: active = hit-call score of the fitted dose curve at least 0.9, where 1 is the maximum; inactive = score below 0.9.
# Read-out: adenosine kinase (ADK) gene, ADK (gene 132)
# Assay: LTEA_HepaRG_ADK: Life Technologies and Expression Analysis (LTEA) Assay for adenosine kinase (ADK) gene using HepaRG (AID 2283471)
# Settings: mRNA level, 48 h; actives raise or lower the signal
# Method in brief: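 Read-out is ADK transcript level measured by qRT-PCR and normalised to three housekeeping genes. Cells are human HepaRG, dosed for 48 h at up to 100 uM in 0.5% DMSO. Gain or loss of signal is fitted against DMSO controls.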
SMILES,outcome,AC50
CNC(=O)Oc1cccc2ccccc12,inactive,
CCSC(=O)N1CCCCCC1,inactive,
COc1ccc(-c2ccccc2)cc1NNC(=O)OC(C)C,inactive,
CC(C)=CC1C(C(=O)OCc2coc(Cc3ccccc3)c2)C1(C)C (stereo not drawn),inactive,
OC(c1ccc(Cl)cc1)(c1ccc(Cl)cc1)C(Cl)(Cl)Cl,,74 µM (active)
COC(=O)NS(=O)(=O)c1ccc(N)cc1,inactive,
CC(C)Oc1cccc(NC(=O)c2ccccc2C(F)(F)F)c1,inactive,
CS(=O)(=O)c1cc(C(F)(F)F)ccc1C(=O)c1cnoc1C1CC1,inactive,
CCOP(=O)(OCC)Oc1nc(Cl)c(Cl)cc1Cl,inactive,
CCOP(=S)(OCC)Oc1nc(Cl)n(C(C)C)n1,inactive,
CCOc1nc(F)cc2nc(S(=O)(=O)Nc3c(Cl)cccc3Cl)nn12,,41.3 µM (active)
COP(=S)(OC)SCn1nnc2ccccc2c1=O,inactive,
CNC(=O)N(C)c1nnc(C(C)(C)C)s1,inactive,
Clc1nc(Cl)nc(Nc2ccccc2Cl)n1,inactive,
Nc1c(Cl)c(Cl)nc(C(=O)O)c1Cl,inactive,
Nc1c(Cl)c(F)nc(OCC(=O)O)c1Cl,inactive,
CC1(C)CCC(=Cc2ccc(Cl)cc2)C1(O)Cn1cncn1 (stereo not drawn),inactive,
CSC(=O)c1c(C(F)F)nc(C(F)(F)F)c(C(=O)SC)c1CC(C)C,inactive,

SMILES,outcome,AC50
CCCCC(C#N)(Cn1cncn1)c1ccc(Cl)cc1 (stereo not drawn),inactive,
O=C(O)c1c(Cl)ccc2cc(Cl)cnc12,inactive,
O=P(O)(O)CCCl,inactive,
Cc1cnc(C2=NC(C)(C(C)C)C(=O)N2)c(C(=O)O)c1 (stereo not drawn),inactive,
CCOC(=O)C(C)OC(=O)c1cc(Oc2ccc(C(F)(F)F)cc2Cl)ccc1[N+](=O)[O-] (stereo not drawn),inactive,
COC(=O)N(C(=O)N1CO[C@@]2(C(=O)OC)Cc3cc(Cl)ccc3C2=N1)c1ccc(OC(F)(F)F)cc1,inactive,
CC1(C)C(C=C(Cl)Cl)C1C(=O)OC(C#N)c1cccc(Oc2ccccc2)c1 (stereo not drawn),inactive,
Cc1cc(C)nc(Nc2ccccc2)n1,inactive,
O=c1n(Cl)c(=O)n(Cl)c(=O)n1Cl,inactive,
CO/N=C(/C1=NOCCO1)c1ccccc1Oc1ncnc(Oc2ccccc2Cl)c1F,inactive,
COCC(=O)N(c1c(C)cccc1C)C(C)C(=O)OC (stereo not drawn),inactive,
C=CCOC(=O)C(C)(C)OC(=O)c1cc(-n2c(=O)cc(C(F)(F)F)n(C)c2=O)ccc1Cl,inactive,
COC(=O)c1c(C(F)F)nc(C(F)(F)F)c(C2=NCCS2)c1CC(C)C,inactive,
CN=C=S,inactive,
CC(C)NC(=O)N1CC(=O)N(c2cc(Cl)cc(Cl)c2)C1=O,inactive,
COc1cc(OC)nc(NC(=O)NS(=O)(=O)c2ncccc2OCC(F)(F)F)n1,inactive,
COP(=O)(OC)O/C(C)=C/C(=O)N(C)C,inactive,
CCOc1cc(C(C)(C)C)ccc1C1COC(c2c(F)cccc2F)=N1 (stereo not drawn),inactive,

# Read-out: Alpha-fetoprotein (AFP) gene, AFP (gene 174)
# Assay: LTEA_HepaRG_AFP: Life Technologies and Expression Analysis (LTEA) Assay for Alpha-fetoprotein (AFP) gene using HepaRG (AID 2283472);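 for AC50: AFP transcript by TaqMan qRT-PCR normalized to ACTB GAPDH and POLR2A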
# Settings: mRNA level, 48 h; actives raise or lower the signal
# Method in brief: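 qRT-PCR (Fluidigm TaqMan) readout of AFP transcript, normalized to three housekeeping genes, fitted bidirectionally against 0.5% DMSO baseline. HepaRG cells received chemicals for 48 h in serum-free induction medium, top concentration 100 uM, half-log steps.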
SMILES,outcome,AC50
CNC(=O)Oc1cccc2ccccc12,inactive,
CCSC(=O)N1CCCCCC1,inactive,
COc1ccc(-c2ccccc2)cc1NNC(=O)OC(C)C,inactive,
CC(C)=CC1C(C(=O)OCc2coc(Cc3ccccc3)c2)C1(C)C (stereo not drawn),inactive,
OC(c1ccc(Cl)cc1)(c1ccc(Cl)cc1)C(Cl)(Cl)Cl,inactive,
COC(=O)NS(=O)(=O)c1ccc(N)cc1,inactive,
CC(C)Oc1cccc(NC(=O)c2ccccc2C(F)(F)F)c1,inactive,
CS(=O)(=O)c1cc(C(F)(F)F)ccc1C(=O)c1cnoc1C1CC1,inactive,
CCOP(=O)(OCC)Oc1nc(Cl)c(Cl)cc1Cl,,75.9 µM (active)
CCOP(=S)(OCC)Oc1nc(Cl)n(C(C)C)n1,,21.2 µM (active)
CCOc1nc(F)cc2nc(S(=O)(=O)Nc3c(Cl)cccc3Cl)nn12,,25.3 µM (active)
COP(=S)(OC)SCn1nnc2ccccc2c1=O,inactive,
Nc1c(Cl)c(Cl)nc(C(=O)O)c1Cl,inactive,
Nc1c(Cl)c(F)nc(OCC(=O)O)c1Cl,inactive,
CSC(=O)c1c(C(F)F)nc(C(F)(F)F)c(C(=O)SC)c1CC(C)C,,49.8 µM (active)
CCCCC(C#N)(Cn1cncn1)c1ccc(Cl)cc1 (stereo not drawn),,67 µM (active)

SMILES,outcome,AC50
O=C(O)c1c(Cl)ccc2cc(Cl)cnc12,inactive,
O=P(O)(O)CCCl,inactive,
Cc1cnc(C2=NC(C)(C(C)C)C(=O)N2)c(C(=O)O)c1 (stereo not drawn),inactive,
CCOC(=O)C(C)OC(=O)c1cc(Oc2ccc(C(F)(F)F)cc2Cl)ccc1[N+](=O)[O-] (stereo not drawn),,50 µM (active)
COC(=O)N(C(=O)N1CO[C@@]2(C(=O)OC)Cc3cc(Cl)ccc3C2=N1)c1ccc(OC(F)(F)F)cc1,,40 µM (active)
CC1(C)C(C=C(Cl)Cl)C1C(=O)OC(C#N)c1cccc(Oc2ccccc2)c1 (stereo not drawn),inactive,
O=c1n(Cl)c(=O)n(Cl)c(=O)n1Cl,inactive,
CO/N=C(/C1=NOCCO1)c1ccccc1Oc1ncnc(Oc2ccccc2Cl)c1F,,18.2 µM (active)
COCC(=O)N(c1c(C)cccc1C)C(C)C(=O)OC (stereo not drawn),inactive,
C=CCOC(=O)C(C)(C)OC(=O)c1cc(-n2c(=O)cc(C(F)(F)F)n(C)c2=O)ccc1Cl,inactive,
COC(=O)c1c(C(F)F)nc(C(F)(F)F)c(C2=NCCS2)c1CC(C)C,inactive,
CN=C=S,inactive,
CC(C)NC(=O)N1CC(=O)N(c2cc(Cl)cc(Cl)c2)C1=O,,13.2 µM (active)
COc1cc(OC)nc(NC(=O)NS(=O)(=O)c2ncccc2OCC(F)(F)F)n1,inactive,
COP(=O)(OC)O/C(C)=C/C(=O)N(C)C,inactive,
CCOc1cc(C(C)(C)C)ccc1C1COC(c2c(F)cccc2F)=N1 (stereo not drawn),,25.7 µM (active)
